# BoNT-A LC inh2: BoNT A light chain protease inhibition. multiplex microsphere protease substrate cleavage, flow cytometry. AID 588499. inhibition, % at 10 µM. actives 0.17% (n = 360,000); also: plate controls were buffer without enzyme for full effect and enzyme alone for no effect
# CCHF vOTU inh: CCHFV vOTU protease inhibition. Pep-AMC fluorescence. inhibition, % at 11.5 µM. actives 0.55% (n = 370,000); in the data active = inhibition above about 30%; also: 0% = vehicle wells with enzyme and 100% = no enzyme wells
# Anthrax LF inh2: anthrax lethal factor protease inhibition; multiplex microsphere protease cleavage assay, LF; P15917; actives 0.12% (n = 360,000); inhibition, % at 10 µM; also: plate controls were buffer without enzyme for full effect and enzyme alone for no effect
# Target sequence (P15917 whole entry, looked up): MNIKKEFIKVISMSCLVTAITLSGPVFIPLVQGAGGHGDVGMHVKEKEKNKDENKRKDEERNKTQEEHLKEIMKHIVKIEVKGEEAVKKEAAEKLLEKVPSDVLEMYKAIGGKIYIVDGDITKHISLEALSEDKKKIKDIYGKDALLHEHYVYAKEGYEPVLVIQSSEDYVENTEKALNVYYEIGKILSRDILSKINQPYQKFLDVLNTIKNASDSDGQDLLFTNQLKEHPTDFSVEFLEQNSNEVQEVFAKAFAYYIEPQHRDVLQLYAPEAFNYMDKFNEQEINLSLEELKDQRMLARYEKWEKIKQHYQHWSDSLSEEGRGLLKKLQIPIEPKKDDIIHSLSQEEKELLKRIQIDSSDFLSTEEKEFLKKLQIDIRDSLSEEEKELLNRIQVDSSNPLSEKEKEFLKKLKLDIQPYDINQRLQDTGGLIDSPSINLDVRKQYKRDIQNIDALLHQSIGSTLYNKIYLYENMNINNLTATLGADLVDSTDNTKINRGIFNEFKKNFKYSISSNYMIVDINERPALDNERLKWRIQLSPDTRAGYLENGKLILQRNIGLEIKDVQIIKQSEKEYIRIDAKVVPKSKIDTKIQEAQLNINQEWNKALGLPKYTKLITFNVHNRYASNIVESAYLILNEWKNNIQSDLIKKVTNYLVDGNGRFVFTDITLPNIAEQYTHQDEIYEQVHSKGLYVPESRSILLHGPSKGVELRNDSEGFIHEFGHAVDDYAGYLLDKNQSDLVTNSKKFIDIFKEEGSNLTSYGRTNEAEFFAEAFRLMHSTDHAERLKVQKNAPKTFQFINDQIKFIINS
# Autofluor counter: counter-screen for toxin protease inhibitors: compound fluorescence; compound autofluorescence counterscreen, microsphere flow cytometry; active compounds read high; fluorescence intensity (no concentration beside the values); actives 3.1% (n = 360,000); in the data active = fluorescence intensity above about 16000; inconclusive = no clear call, values can overlap the other calls
# 3CLpro inhibitor: SARS-CoV 3CLpro protease inhibition; actives 0.14% (n = 290,000); P0C6X7; AID 1706; inhibition, % at 6 µM; recombinant SARS-CoV 3CLpro, quenched FRET peptide cleavage; in the data active = inhibition above about 12%
# BoNT-F LC inh: blocks Botulinum neurotoxin F light chain protease. Multiplex microsphere protease cleavage assay, flow cytometry. inhibition, % at 10 µM. actives 0.22% (n = 360,000). AID 588497; in the data active = inhibition above about 35%, passing the limit was not always enough; inconclusive = no clear call, values can overlap the other calls; also: plate controls were buffer without enzyme for full effect and enzyme alone for no effect
# * hit, by the source's call; ? = inconclusive; / = no result shown; ! = a repeat was not active. Most compounds without a hit are left out; they make up all but 3.9% or so of the library. Rule as the data show it, unless noted: active = inhibition above about 30%; inconclusive = no clear call, values can overlap the other calls; inactive = below that.
SMILES,BoNT-A LC inh2,CCHF vOTU inh,Anthrax LF inh2,Autofluor counter,3CLpro inhibitor,BoNT-F LC inh
CN(C(=O)CCn1nnc(-c2cccs2)n1)C1CCCCC1,/,0,/,/,/,/
CCN(CC)C(=O)Cn1nc(Cc2ccncc2)c2ccccc2c1=O,/,-1,/,/,/,/
COc1ccc(NC(=O)CN2CCC(C)CC2)cc1,-5,-6,-4,17348*,-1,-7
CSc1ccc(C=Nn2c(-c3cc(C)[nH]n3)n[nH]c2=S)cc1,/,5,/,/,/,/
Cc1ccc(S(=O)(=O)N/N=C/c2cccc([N+](=O)[O-])c2)cc1,1,2,-1,1969,12,4
COc1ccc(Cn2cnc3c([N+](=O)[O-])c(C)c(C)cc32)cc1,-3,-2,-7,25028*,3,-4
CCCc1nc(S(=O)(=O)Cc2ccc(Cl)cc2Cl)n[nH]1,5,5,0,17841*,0,8
CC(C)c1ccccc1N1CC(C(=O)O)CC1=O (centres undefined),2,-7,-14,21241*,-10,1
Cn1c(C(O)c2ccccc2F)nc(Cl)c1Cl (centres undefined),0,-5,-2,22133*,-3,0
Cc1ccccc1-c1nnn(CC(=O)Nc2ccc3c(c2)OCO3)n1,0,14,-5,4183,-4,-1
CC(C(=O)N1CCC(C(N)=O)CC1)N(c1ccc(Oc2ccccc2)cc1)S(C)(=O)=O (centres undefined),1,-4,0,20200*,0,1
Cc1ccc(NC(=O)CNc2ccc(OC(C)C)cc2)c(C)c1,3,1,-8,19175*,3,-20
COC(=O)c1cc2c(c3c4cc(OC)ccc4n(S(=O)(=O)c4ccc(C)cc4)c13)C(=O)N(C)C2,/,0,/,/,/,/
CS(=O)(=O)OC12CCCN(C1)/C(=C/c1ccc(Cl)cc1)C2 (centres undefined),/,-3,/,/,/,/
O=C(Nc1ccccn1)N1CCOCC1,-3,1,0,20658*,4,-5
O=C(Cc1nc(-c2ccc([N+](=O)[O-])cc2)cs1)Nc1ccccc1,2,29,-5,21221*,1,1
O=C(CNS(=O)(=O)c1ccccc1)OCC(=O)c1ccc(Br)cc1,-5,-9,-3,4045,0,-8
COc1ccc(CCn2c(=N)c(S(=O)(=O)c3ccc(Cl)cc3)cc3c(=O)n4ccccc4nc32)cc1,-36,15,-15,21901*,4,-87
CCCCN1CCC(C#N)(Nc2ccccc2)CC1,-4,-9,0,24452*,-5,-6
Cc1nn(C(C)c2n[nH]c(=S)n2-c2cccc(Cl)c2)c(C)c1[N+](=O)[O-] (centres undefined),4,-3,-8,18732*,1,3
COC(=O)C1CN(Cc2cn(Cc3ccc(C)cc3)nn2)CCS(=O)(=O)N1Cc1ccc(Cl)cc1 (centres undefined),/,10,/,/,/,/
Cc1nn(CCC#N)c(NC(=O)c2ccc(Cl)cc2Cl)c1P(=O)(Nc1ccc([N+](=O)[O-])cc1)N1CCOCC1 (centres undefined),1,8,0,16178*,-1,3
Cc1ccc(/C=C2/Sc3ccccc3N(CC(=O)NCC3CCCO3)C2=O)cc1 (centres undefined),0,/,-1,5935,4,-2
CO/N=C/c1ccc(N2CCN(C(=O)c3ccc(C)cc3)CC2)c([N+](=O)[O-])c1,-4,16,-5,24171*,3,-4
Cc1ccc(OCc2nnc(SCC(=O)Nc3ccc(S(N)(=O)=O)cc3)n2-c2ccc(Cl)cc2)cc1,/,5,/,/,/,/
SMILES,BoNT-A LC inh2,CCHF vOTU inh,Anthrax LF inh2,Autofluor counter,3CLpro inhibitor,BoNT-F LC inh
CCOc1cc(NC(=S)Nc2cccc(C)c2)c(OCC)cc1NC(=O)CC(C)C,-1,5,-2,22828*,1,-4
CN(C)c1ccc(C(=O)c2ccccc2)cc1,-2,8,-2,17206*,-1,-3
CCn1c(SCc2cccc(C)c2)nnc1-c1ccccc1,?,-12,-1,23697*,0,-2
O=C(NCCCN1CCOCC1)c1ccc(CS(=O)(=O)c2cccc(C(F)(F)F)c2)o1,-2,-3,-2,22992*,1,-4
Cc1ccc(S(=O)(=O)Nc2cc(=O)[nH]c(SCC(=O)Nc3cccc(C(F)(F)F)c3)n2)cc1,-9,14,3,3088,9,-54
CN(C)CCNC(=S)Nc1cccc(Cl)c1,-1,-4,-1,23002*,9,-2
CC(C)CCNC(=O)c1ccc2c(c1)ncn2C1CCCCC1,3,0,2,19635*,-5,5
C=CCN1C(=O)[C@@H](CC(=O)NCc2cccc(C(F)(F)F)c2)[C@]2(C(=O)OCC)CCCCC/C=C/12,/,16,/,/,/,/
CCOC(=O)[C@]12CCCC=C1N(CCc1ccc(OC)c(OC)c1)C(=O)[C@H](CC(=O)NCc1ccccc1)C2,/,6,/,/,/,/
CC(=O)OC12CCCN(C1)/C(=C/c1ccc(Cl)cc1)C2 (centres undefined),/,10,/,/,/,/
O=C(CSC1=NCCS1)Nc1ccc(S(=O)(=O)N2CCCCCC2)cc1,1,9,-1,23340*,2,1
S=c1[nH]nc(Cc2ccccc2)n1-c1ccc(Cl)cc1,-2,1,-1,2376,-1,-12
O=C(CNC(=O)c1ccco1)OCC(=O)c1ccc2c(c1)CCCC2,-2,0,1,17018*,-2,-6
O=C(Nc1ccc(Cl)cc1C(=O)NCC1CCCO1)c1ccco1 (centres undefined),-2,-6,1,23431*,-2,-3
CCOC(=O)C1=CCN(S(C)(=O)=O)C1c1ccc(Cl)cc1 (centres undefined),/,5,/,/,/,/
COc1ccc(Nc2cc(C)nc3ccc(OC)cc23)cc1,/,-6,/,/,6,/
CCOC(=O)[C@@]12CCCC3=C1N(CCC3)C(=O)[C@H]2CC(=O)NCCCOC,/,-1,/,/,/,/
C=CCn1c(COc2ccccc2-c2ccccc2)nnc1SCC(=O)NC(=O)NCc1ccco1,-4,-1,-2,21241*,4,-6
Cc1ccc(CN2CCCCC(NC(=O)c3ccccc3C)C2=O)cc1 (centres undefined),/,-1,/,/,/,/
COC(=O)c1cc2c(c3c4cc(C)ccc4n(S(=O)(=O)c4cccc(C)c4)c13)C(=O)N(Cc1ccc(C(F)(F)F)cc1)C2,/,12,/,/,/,/
CCCNC(=O)COC(=O)c1ccc(OCC(=O)Nc2ccccc2OC)c(OC)c1,1,-8,0,4248,1,10
COc1cccc(-c2[nH]nc3c2C(c2ccsc2)C(C#N)=C(N)O3)c1 (centres undefined),2,-1,1,22773*,2,0
O=S(=O)(c1ccc(F)cc1)c1nc(-c2ccccc2F)oc1N1CCCCC1,?,-1,-6,20089*,6,3
COc1cc(NC(=O)[C@@H](Cc2ccccc2)NC(=O)[C@H]2O[C@@H](n3ccc(=O)[nH]c3=O)[C@H](O)[C@@H]2O)cc(OC)c1OC,/,-5,/,/,/,/
CCCCCc1c(C)nc(NCc2ccccc2)[nH]c1=O,?,4,-14,20180*,-1,10
O=S(=O)(c1ccc(F)cc1)N1CCCc2nc(-c3ccccc3)ccc21,/,3,/,/,/,/
